Assay [1] deals with Peroxisome proliferator-activated receptor delta (Homo sapiens) (UniProt Q03181). The assay is described as follows: qHTS assay for small molecule agonists of peroxisome proliferator-activated receptor delta signaling (AID 588534; calls by dose curve;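 also: 0% = DMSO basal wells and 100% = positive control agonist at 10 µM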). A digest of the protocol: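 Agonist-mode beta-lactamase reporter readout (CCF4 dye, 2 h at RT) after 18 h at 37 °C exposure to a titration; Hill-equation fitting gave EC50 and maximal response.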
Chain of Peroxisome proliferator-activated receptor delta (Homo sapiens) (Q03181 whole entry, looked up): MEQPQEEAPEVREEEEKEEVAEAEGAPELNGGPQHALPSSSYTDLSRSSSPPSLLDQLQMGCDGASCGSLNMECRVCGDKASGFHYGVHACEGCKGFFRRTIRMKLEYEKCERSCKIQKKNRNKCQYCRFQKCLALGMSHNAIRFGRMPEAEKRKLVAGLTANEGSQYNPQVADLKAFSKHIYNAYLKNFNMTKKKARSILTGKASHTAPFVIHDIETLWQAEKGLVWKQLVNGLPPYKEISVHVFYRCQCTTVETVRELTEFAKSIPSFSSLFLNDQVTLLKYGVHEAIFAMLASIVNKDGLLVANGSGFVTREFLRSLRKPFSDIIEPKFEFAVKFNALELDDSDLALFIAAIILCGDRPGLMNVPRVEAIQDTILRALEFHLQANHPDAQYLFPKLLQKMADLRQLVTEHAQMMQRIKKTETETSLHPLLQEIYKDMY

The nature of assay [2]: qHTS assay for small molecule antagonists of peroxisome proliferator-activated receptor delta signaling (AID 588535; active = well fitted inhibition curve with a large enough effect in the signal ratio, with a control signal flat, not every such curve was filed as active; the % refers to the signal ratio; also: potency is read from the fitted curve at half-maximal effect;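 as to max response: cells co-treated with a PPAR-delta agonist as stimulator during compound exposure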). Particulars: HEK293T PPARd-UAS-bla, beta-lactamase FRET ratio, 18 h; 460 nm channel. A digest of the protocol:
(§1)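 Titrations were run on PPAR-delta-UAS-bla HEK293T cells in charcoal/dextran-stripped serum, incubated 18 h at 37 C. CCF4 fluorescence (460/530 nm) after 2 h RT; Hill equation yields IC50 and maximal response.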
Background: Quantitative high-throughput screening tests each substance at several concentrations.

Assay [3] addresses Peroxisome proliferator-activated receptor delta (Homo sapiens) (UniProt Q03181). The assay is described as above. A digest of the protocol:
as §1

Assay [4] concerns the target Peroxisome proliferator-activated receptor gamma (Homo sapiens) (UniProt P37231). Description: qHTS assay for small molecule agonists of peroxisome proliferator-activated receptor gamma signaling (AID 588536; active = well fitted curve in the direction sought with a large enough effect in the signal ratio, with a control signal flat, not every such curve was filed as active; the % refers to the signal ratio;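 also: 0% = DMSO basal wells and 100% = rosiglitazone at 2 µM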). An outline of the steps:
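This is an agonist-mode beta-lactamase reporter assay in HEK293 PPAR-gamma-UAS-bla cells with 1% charcoal/dextran FBS. Compound titrations ran 16 h at 37 C before CCF4 detection. EC50 and efficacy are Hill fits scaled to 2 uM rosiglitazone (100%) and DMSO basal.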

Assay [5] has the same target. Description: qHTS assay for small molecule antagonists of peroxisome proliferator-activated receptor gamma signaling (AID 588537; active = well fitted inhibition curve with a large enough effect in the signal ratio, with a control signal flat, not every such curve was filed as active; the % refers to the signal ratio; also: potency is read from the fitted curve at half-maximal effect). An outline of the steps: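 Antagonist-mode β-lactamase reporter screen run as a titration series. HEK293 PPARγ-UAS-bla cells are stimulated with rosiglitazone (50 nM final) for 16 h, then CCF4 is read at 460/530 nm. Data are scaled between DMSO and rosiglitazone and fitted to the Hill equation.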

Assay [6] in a line: qHTS assay for small molecule agonists of retinoid X receptor alpha signaling (AID 588544; calls by dose curve;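 as to activation: 0% = DMSO basal wells and 100% = reference agonist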). Particulars: HEK293T RXRa-UAS-bla, beta-lactamase reporter, 18 h; 530 nm emission.
Assay [7] addresses Retinoic acid receptor RXR-alpha (Homo sapiens) (UniProt P19793). The assay is described as above.
The target in assay [8] is Thyroid hormone receptor beta (Homo sapiens) (UniProt P10828). The assay is described as follows: qHTS assay for small molecule agonists of thyroid hormone receptor beta signaling (AID 588545; calls by dose curve;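 also: 0% = DMSO only and 100% = 10 nM T3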). A digest of the protocol:
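Compounds were tested as agonists in TR-UAS-bla-GripTite HEK 293 cells. After 18 hrs at 37 C, CCF4 substrate was added and fluorescence read after 2 hrs at room temperature.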

Assay [9] can be described thus: qHTS assay for small molecule antagonists of retinoid X receptor alpha signaling (AID 588546; active = well fitted inhibition curve with a large enough effect in the signal ratio, with a control signal flat, not every such curve was filed as active; the % refers to the signal ratio; also: potency is read from the fitted curve at half-maximal effect;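 as to max response: cells stimulated with 9-cis-retinoic acid as agonist; % is scaled to controls: 0 for no effect and ±100 for the full control effect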). The following applies: HEK293T RXRa-UAS-bla, beta-lactamase ratio, antagonist mode; measured here: W530 green channel, cytotoxicity proxy. An outline of the steps: (§2)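 Beta-lactamase reporter inhibition, read as CCF4 fluorescence ratio (ex 405, em 460/530 nm) after 2 h at RT. HEK293T UAS-bla cells, 2500/well, were stimulated with 9-cis-RA at 500 or 100 nM final alongside test compound for 18 h at 37 C.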

In assay [10] the target is Retinoic acid receptor RXR-alpha (Homo sapiens) (UniProt P19793). The description is as above. The following applies: HEK293T RXRa-UAS-bla, beta-lactamase ratio, antagonist mode. A digest of the protocol: as §2
Chain of Retinoic acid receptor RXR-alpha (Homo sapiens) (P19793 whole entry, looked up): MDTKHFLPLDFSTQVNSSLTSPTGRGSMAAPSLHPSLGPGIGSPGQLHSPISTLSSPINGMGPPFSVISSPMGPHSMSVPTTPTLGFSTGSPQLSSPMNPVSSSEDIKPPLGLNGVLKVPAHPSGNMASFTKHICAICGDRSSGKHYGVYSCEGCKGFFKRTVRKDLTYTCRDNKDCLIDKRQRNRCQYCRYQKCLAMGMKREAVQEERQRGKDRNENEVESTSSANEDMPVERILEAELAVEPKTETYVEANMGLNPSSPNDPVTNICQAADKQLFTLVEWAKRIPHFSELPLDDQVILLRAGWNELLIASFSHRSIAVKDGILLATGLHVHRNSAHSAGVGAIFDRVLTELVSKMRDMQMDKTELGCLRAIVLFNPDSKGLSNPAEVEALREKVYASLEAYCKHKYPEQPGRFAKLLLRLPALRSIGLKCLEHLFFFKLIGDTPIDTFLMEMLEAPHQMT
Assay [11] concerns the target Thyroid hormone receptor beta (Homo sapiens) (UniProt P10828). Description: qHTS assay for small molecule antagonists of thyroid hormone receptor beta signaling (AID 588547; active = well fitted inhibition curve with a large enough effect in the signal ratio, with a control signal flat, not every such curve was filed as active; the % refers to the signal ratio;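 also: cells stimulated with 0.4 nM T3 agonist during compound exposure; series mostly up to about 77 µM; % is scaled to controls: 0 for no effect and ±100 for the full control effect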). Particulars: TR-UAS-bla HEK293, beta-lactamase ratio, antagonist mode, 18 h. An outline of the steps:
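Inhibition of T3-driven (0.4nM final) beta-lactamase reporter activity was measured over 0.59 nM to 92 uM compound after 18 h at 37 C. The cells were GripTite HEK293 TR-UAS-bla in charcoal/dextran-stripped serum, with CCF4 ratio read-out and IC50 from Hill fits.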

Assay [12] addresses Voltage-gated inwardly rectifying potassium channel KCNH2 (Homo sapiens) (UniProt Q12809). The assay is described as follows: qHTS Assay for Small Molecule Inhibitors of the Human hERG Channel Activity (AID 588834).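 Also: U2OS cells transduced with hERG by BacMam; top concentration of the series differs between compounds; % is scaled to controls: 0 for no effect and ±100 for the full control effect; lower thallium flux fluorescence means stronger hERG block; nearly all actives have a fitted effect of over 50% in size.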 An outline of the steps:
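Cells were infected with hERG-BacMam virus for 4 hrs at room temperature, grown overnight, then seeded at 2000/well. After dye loading and roughly 10 min compound treatment, thallium influx was triggered and fluorescence recorded.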

The target of assay [13] is Luciferin 4-monooxygenase (Photinus pyralis) (UniProt P08659). The assay is described as follows: Biochemical firefly luciferase enzyme assay for NPC (AID 624030).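 Also: purified P. pyralis luciferase at 10 nM with luciferin and ATP substrate; series mostly up to about 59 µM; 0% = DMSO and -100% = full luciferase inhibition by PTC124 control; nearly all actives have a fitted effect of over 70% in size.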 An outline of the steps: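 Direct inhibition of firefly luciferase enzyme (10 nM final, 50 mM Tris Acetate) assessed by luminescence within 5 minutes. Percent activity scaled between DMSO and PTC124 positive control, with concentration-effect curves classified by fit quality and response.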
Chain of Luciferin 4-monooxygenase (Photinus pyralis) (P08659 whole entry, looked up): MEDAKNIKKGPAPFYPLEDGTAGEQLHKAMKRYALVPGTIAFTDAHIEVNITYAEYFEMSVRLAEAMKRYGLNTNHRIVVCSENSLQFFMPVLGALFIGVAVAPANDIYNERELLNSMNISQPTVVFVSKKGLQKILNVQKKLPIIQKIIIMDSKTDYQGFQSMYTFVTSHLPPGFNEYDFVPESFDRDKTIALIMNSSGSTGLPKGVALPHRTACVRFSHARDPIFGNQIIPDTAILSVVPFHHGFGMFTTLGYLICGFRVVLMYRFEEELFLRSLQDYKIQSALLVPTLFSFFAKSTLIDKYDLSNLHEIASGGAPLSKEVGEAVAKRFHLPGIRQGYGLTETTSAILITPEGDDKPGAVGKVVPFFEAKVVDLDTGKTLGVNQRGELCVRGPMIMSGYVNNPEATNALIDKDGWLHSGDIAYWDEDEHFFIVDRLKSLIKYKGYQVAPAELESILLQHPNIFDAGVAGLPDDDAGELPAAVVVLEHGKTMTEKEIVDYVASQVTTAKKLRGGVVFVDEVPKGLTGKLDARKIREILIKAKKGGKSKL

Assay [14] in a line: S16 Schwann cell viability assay (CellTiter-Glo assay) (AID 624031).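 Also: cellular ATP luminescence as a viability measure; series mostly up to about 58 µM; plate controls were DMSO-treated cells for no effect and cell-free wells for full effect; nearly all actives have a fitted effect of over 70% in size.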 A digest of the protocol:
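Native S16 rat Schwann cells, 500-750 cells/well in DMEM with 10% FBS, dosed with compound after overnight culture and incubated 24h at 37 degree Celsius/5% CO2. Viability by CellTiter-Glo luminescence; % activity normalized to no-cell wells and DMSO-treated cells.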
In general terms: Cellular ATP, detected with luciferase, serves as a proxy for viable cell number.

Assay [15] can be described thus: S16 Schwann cell PMP22 intronic element firefly luciferase assay (AID 624032). Also: nearly all actives have a fitted effect of over 30% in size. Also: potency is read from the fitted curve at half-maximal effect. A digest of the protocol: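 Luciferase reporter of PMP22 intronic-element expression in stably transfected S16 rat Schwann cells, read by ONE-Glo luminescence after 24 h compound exposure at 37 C. Activity scaled between DMSO (0%) and positive-control PTC124; concentration-effect curves quality-classified.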

For assay [16], the target named is Glucocorticoid receptor (Homo sapiens) (UniProt P04150). Description: qHTS assay for small molecule agonists of glucocorticoid receptor signaling (AID 588532; active = well fitted curve in the direction sought with a large enough effect in the signal ratio, with a control signal flat; the % refers to the signal ratio;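 also: 100% = dexamethasone at 0.1 µM and 0% = DMSO only wells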). The following applies: HeLa MMTV-bla, beta-lactamase ratio, agonist, 18 h; stronger effect = higher value; percent of dexamethasone control, DMSO zero. An outline of the steps: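 Using MMTV-bla HeLa cells in medium with 1% stripped FBS and 25 mM HEPES, compounds were titrated and incubated overnight-length (18 h). Beta-lactamase cleavage of CCF4 was quantified by dual-emission fluorescence.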
Chain of Glucocorticoid receptor (Homo sapiens) (P04150 whole entry, looked up): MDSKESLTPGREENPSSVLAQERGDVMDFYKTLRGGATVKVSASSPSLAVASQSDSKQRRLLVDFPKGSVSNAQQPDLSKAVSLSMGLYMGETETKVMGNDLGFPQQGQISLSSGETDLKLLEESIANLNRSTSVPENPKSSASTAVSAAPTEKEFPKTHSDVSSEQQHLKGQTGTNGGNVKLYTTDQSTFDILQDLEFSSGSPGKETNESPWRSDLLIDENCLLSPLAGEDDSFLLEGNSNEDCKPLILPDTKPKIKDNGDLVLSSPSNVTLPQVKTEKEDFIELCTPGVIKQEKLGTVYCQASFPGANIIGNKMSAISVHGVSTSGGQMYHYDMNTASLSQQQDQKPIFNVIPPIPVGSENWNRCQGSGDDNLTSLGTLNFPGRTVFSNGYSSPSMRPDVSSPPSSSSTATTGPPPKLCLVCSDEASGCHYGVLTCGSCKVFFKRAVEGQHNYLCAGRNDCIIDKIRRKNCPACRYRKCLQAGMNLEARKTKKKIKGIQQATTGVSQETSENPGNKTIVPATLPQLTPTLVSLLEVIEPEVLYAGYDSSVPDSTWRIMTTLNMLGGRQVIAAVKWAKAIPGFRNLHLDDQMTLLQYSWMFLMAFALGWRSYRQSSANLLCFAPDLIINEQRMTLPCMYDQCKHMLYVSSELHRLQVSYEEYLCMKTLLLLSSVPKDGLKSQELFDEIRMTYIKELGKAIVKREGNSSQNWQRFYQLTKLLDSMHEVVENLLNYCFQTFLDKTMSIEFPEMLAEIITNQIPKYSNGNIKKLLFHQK

A short description of assay [17]: S16 Schwann cell PMP22 intronic element beta-lactamase assay (AID 624044; calls by dose curve; also: nearly all actives have a fitted effect of over 15% in size; also: potency is read from the fitted curve at half-maximal effect). A digest of the protocol: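 Beta-lactamase reporter under a PMP22 intronic regulatory element in stable S16 rat Schwann cells; 24 h compound exposure. 460 nm blue signal normalized between DMSO (0%) and potassium clavulanate, with 535 nm FRET tracking viability; curves classed by r2 and response.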

Assay [18] addresses Glucocorticoid receptor (Homo sapiens) (UniProt P04150). The assay is described as follows: qHTS assay for small molecule antagonists of glucocorticoid receptor signaling (AID 588533; active = well fitted inhibition curve with a large enough effect in the signal ratio, with a control signal flat, not every such curve was filed as active; the % refers to the signal ratio;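 also: cells stimulated with 2 nM dexamethasone as agonist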; also: potency is read from the fitted curve at half-maximal effect). An outline of the steps:
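Antagonist-mode qHTS: compound titrations added to GRE-bla HeLa cells, then dexamethasone 2 nM final; 18 h, 37 C. CCF4 FRET fluorescence normalized to dexamethasone and DMSO; IC50 from Hill fit.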

The target of assay [19] is Vitamin D3 receptor (Homo sapiens) (UniProt P11473). Description: qHTS assay for small molecule antagonists of vitamin D receptor signaling (AID 588541; calls by dose curve;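 also: receptor activated by calcitriol during compound treatment; series mostly up to about 77 µM; % is scaled to controls: 0 for no effect and ±100 for the full control effect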). A digest of the protocol:
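Antagonist-mode beta-lactamase reporter assay: HEK293T VDR-UAS-bla cells were exposed to titrated compound alongside 1-alpha,25-dihydroxyvitamin D3 at 3 nM final for 16 h. Values were normalized to the 50 nM agonist control and DMSO basal, with IC50 and efficacy from Hill equation fits.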

Structures are written as SMILES. “And” between values parts separate entries of the source, which are not always exact repeats. Equal entries are not always repeated. Results filed as inconclusive are left out. Some compounds were tested as several samples or in several runs, with calls that do not always agree. The source made the active and inactive calls. Unless noted, calls follow the shape of the dose curve; as a rule, active = well fitted curve in the direction sought with a large enough effect; inconclusive = small, poorly fitted or top-dose-only effect, or another doubt; inactive = no such curve, though single readings can be large; an effect the other way counts as inactive or inconclusive.

Chain of Voltage-gated inwardly rectifying potassium channel KCNH2 (Homo sapiens) (Q12809 whole entry, looked up): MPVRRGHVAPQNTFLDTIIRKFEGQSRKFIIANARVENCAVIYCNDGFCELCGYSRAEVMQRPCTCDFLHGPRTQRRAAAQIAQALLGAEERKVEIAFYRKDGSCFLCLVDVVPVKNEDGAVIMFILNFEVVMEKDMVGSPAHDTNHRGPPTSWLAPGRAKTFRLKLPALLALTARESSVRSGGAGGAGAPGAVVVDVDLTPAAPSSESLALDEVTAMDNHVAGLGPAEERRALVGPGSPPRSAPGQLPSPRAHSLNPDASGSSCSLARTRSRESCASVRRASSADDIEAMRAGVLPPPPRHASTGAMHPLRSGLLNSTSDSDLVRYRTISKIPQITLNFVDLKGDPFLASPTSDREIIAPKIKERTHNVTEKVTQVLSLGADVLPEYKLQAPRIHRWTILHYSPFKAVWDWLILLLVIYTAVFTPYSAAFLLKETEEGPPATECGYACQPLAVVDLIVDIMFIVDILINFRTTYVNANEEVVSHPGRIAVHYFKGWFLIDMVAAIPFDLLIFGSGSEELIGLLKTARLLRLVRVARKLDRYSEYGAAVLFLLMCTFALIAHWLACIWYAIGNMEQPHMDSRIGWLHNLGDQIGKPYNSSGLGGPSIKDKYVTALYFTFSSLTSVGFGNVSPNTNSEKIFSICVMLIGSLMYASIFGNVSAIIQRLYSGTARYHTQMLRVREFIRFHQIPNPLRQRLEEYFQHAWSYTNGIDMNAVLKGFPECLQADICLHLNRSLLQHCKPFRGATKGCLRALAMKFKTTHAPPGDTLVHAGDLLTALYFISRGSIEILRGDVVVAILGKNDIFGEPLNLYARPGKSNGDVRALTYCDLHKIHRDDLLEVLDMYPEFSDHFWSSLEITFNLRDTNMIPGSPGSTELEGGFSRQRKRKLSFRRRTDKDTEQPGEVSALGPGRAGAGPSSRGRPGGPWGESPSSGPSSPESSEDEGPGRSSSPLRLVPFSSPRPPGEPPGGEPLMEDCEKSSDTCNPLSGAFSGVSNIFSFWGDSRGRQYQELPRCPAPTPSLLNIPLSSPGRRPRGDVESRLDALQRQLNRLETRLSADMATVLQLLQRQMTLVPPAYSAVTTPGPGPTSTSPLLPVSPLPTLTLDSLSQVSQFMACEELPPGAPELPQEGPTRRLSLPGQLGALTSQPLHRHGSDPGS
Chain of Thyroid hormone receptor beta (Homo sapiens) (P10828 whole entry, looked up): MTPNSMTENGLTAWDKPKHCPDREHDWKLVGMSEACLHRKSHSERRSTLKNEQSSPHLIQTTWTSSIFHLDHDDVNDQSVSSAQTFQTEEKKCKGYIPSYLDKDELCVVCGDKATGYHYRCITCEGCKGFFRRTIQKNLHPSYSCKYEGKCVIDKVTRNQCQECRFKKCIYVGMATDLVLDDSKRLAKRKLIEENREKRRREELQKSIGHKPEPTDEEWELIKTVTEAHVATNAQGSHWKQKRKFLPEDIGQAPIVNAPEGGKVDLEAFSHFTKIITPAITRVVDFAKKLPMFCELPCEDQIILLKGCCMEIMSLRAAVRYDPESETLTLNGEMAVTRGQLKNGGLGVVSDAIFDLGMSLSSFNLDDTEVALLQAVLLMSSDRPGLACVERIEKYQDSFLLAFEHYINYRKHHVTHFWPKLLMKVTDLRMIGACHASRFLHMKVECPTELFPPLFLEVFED
Chain of Peroxisome proliferator-activated receptor gamma (Homo sapiens) (P37231 whole entry, looked up): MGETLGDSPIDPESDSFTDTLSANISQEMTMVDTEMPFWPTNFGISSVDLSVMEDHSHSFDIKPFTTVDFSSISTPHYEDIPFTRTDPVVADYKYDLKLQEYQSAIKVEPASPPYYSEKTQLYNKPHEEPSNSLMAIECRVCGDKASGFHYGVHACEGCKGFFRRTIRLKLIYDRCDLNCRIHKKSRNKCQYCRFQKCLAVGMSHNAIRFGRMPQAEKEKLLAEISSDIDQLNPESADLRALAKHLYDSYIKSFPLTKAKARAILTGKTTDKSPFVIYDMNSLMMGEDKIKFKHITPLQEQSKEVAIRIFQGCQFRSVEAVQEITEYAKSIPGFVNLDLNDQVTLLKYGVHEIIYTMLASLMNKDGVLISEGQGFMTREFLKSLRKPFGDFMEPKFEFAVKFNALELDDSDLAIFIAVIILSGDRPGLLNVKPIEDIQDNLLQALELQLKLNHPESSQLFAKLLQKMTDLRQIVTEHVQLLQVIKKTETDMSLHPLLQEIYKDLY
Chain of Vitamin D3 receptor (Homo sapiens) (P11473 whole entry, looked up): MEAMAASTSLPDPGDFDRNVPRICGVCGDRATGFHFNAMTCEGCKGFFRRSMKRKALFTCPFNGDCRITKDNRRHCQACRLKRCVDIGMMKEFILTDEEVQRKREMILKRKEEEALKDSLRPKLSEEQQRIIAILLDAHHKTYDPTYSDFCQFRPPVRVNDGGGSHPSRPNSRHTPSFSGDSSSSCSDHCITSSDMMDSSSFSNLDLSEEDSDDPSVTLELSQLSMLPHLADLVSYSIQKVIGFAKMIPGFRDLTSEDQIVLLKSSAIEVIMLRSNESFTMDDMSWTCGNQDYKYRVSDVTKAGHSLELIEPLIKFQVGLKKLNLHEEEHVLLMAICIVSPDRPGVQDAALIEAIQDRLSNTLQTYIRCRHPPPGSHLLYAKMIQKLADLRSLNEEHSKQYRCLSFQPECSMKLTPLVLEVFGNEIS

On to `Nc1ccn([C@H]2CC[C@@H](CO)O2)c(=O)n1`, for which the outcome in assay [1] was inactive.
For `Oc1c(Br)cc(Br)cc1Br`, the compound was called inactive in assay [1], in [4], in assay [7] and in assay [8]. Moreover, the max response in assay [2] was 18.5%; in assay [6], -20.6%; in [9], 9.85% and -7.56%; in assay [10] it was -6.81% (inactive) and -18.8% (inactive). In addition, the Potency entry in assay [3], in [5], in assay [12], in assay [13], in assay [14] and in [15] was “inactive” in each case. In [11], the activity change % (negative = inhibition) was 15.6% (inactive).
Turning to `COP(=O)(OC)C(O)C(Cl)(Cl)Cl` (configuration not stated), the activation in assay [16] is 3.67% (inactive). For the same compound, the compound was called inactive in assay [8]. For the same compound, the Potency entry in [12], in assay [13], in assay [14], in [15] and in assay [17] was “inactive” throughout.
Consider `N[C@@H](Cc1c[nH]c2ccc(O)cc12)C(=O)O`, for which, in assay [1], the result was inactive.
Consider `CCCCCCCCCCCCCCCC[n+]1ccccc1`, for which the compound was classed as inactive in assay [1]. The Potency in [15] is 10.2 µM (active); in assay [17] it was 12.6 µM (active).
Turning to `O=C(CCl)c1ccc(Cl)cc1Cl`, in assay [16], the activation was -10.9% (inactive). The Potency in assay [18] was 14.1 µM (active). Moreover, the call in [8] was inactive. Besides, the Potency result in assay [12] and in [13] was “inactive” throughout.
Consider `CCOC(=O)c1cncn1C(C)c1ccccc1` (configuration not stated), for which the Potency entry in [12] was “inactive”.
For `COCC(=O)N(c1c(C)cccc1C)C(C)C(=O)OC` (configuration not stated), the max response in assay [2] was -19%; in [6] it was 3.24%; in [9], 1.9%; in assay [10], -3.83% (inactive). For the same compound, the Potency entry in assay [3], in [5], in assay [12], in assay [13], in [14] and in assay [15] was “inactive” each time. The compound was classed as inactive in [4], in assay [19] and in [7].
With `CC[n+]1c(-c2ccccc2)c2cc(N)ccc2c2ccc(N)cc21`, in [1], the compound was classed as inactive. Also, the max response in assay [2] was -102%; in [9], -17.9%. Besides, the Potency is 31.6 µM (active) in assay [3] and 8.91 µM (active) in [10]. The Potency entry in [12], in assay [13], in assay [14] and in [15] was “inactive” throughout.
As to `Cc1ccc(N=CN(C)C=Nc2ccc(C)cc2C)c(C)c1`, the activation in [16] is 6.83% (inactive). For the same compound, the Potency entry in assay [18], in assay [13], in assay [14], in [15] and in [17] was “inactive” throughout. For the same compound, the max response in [9] is -10.6%; in assay [10], -33.7% (inactive).
In the case of `Oc1ccc(Cl)cc1Cc1cc(Cl)ccc1O`, the Potency in assay [5] is 35.5 µM (active); in [10] it was 14.1 µM (active). Also, the max response in [9] is -8.06%. The Potency result in assay [12] was “inactive”.
In the case of `CCCCCCCCC(=O)NCc1ccc(O)c(OC)c1`, the max response was 11.4% in assay [2], 2.94% in assay [6], -4.12% in assay [9] and -5.69% (inactive) in assay [10]. In addition, the Potency result in assay [3], in [12], in assay [13], in assay [14], in assay [15] and in [17] was “inactive” throughout. In addition, the compound was called inactive in assay [4], in assay [19], in [7] and in assay [8]. Moreover, in assay [11], the activity change % (negative = inhibition) is 5.83% (inactive).

The values above are taken from PubChem BioAssay (NCATS).
